Laboratory results from PubChem BioAssay AID434926 (Sanford-Burnham Center for Chemical Genomics, 2010).
Some of the results follow. A number with no mark means an inactive call. Active and inactive are the calls of the source.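 Rule for the calls: active = at least twofold enzyme activation in any of six single-dose repeats, which the averaged readout prints as negative percent; inactive = the rest.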

Target: Intestinal-type alkaline phosphatase (Homo sapiens) (UniProt P09923)
Assay: human IAP activators, confirmation, biochemical, luminescence, single concentration, uHTS hits (AID 434926)
Settings: purified IAP, CDP-Star luminescence, 30 min; at 8.3 µM; stronger effect = lower value

Sequence of Intestinal-type alkaline phosphatase (Homo sapiens) (P09923 whole entry, looked up): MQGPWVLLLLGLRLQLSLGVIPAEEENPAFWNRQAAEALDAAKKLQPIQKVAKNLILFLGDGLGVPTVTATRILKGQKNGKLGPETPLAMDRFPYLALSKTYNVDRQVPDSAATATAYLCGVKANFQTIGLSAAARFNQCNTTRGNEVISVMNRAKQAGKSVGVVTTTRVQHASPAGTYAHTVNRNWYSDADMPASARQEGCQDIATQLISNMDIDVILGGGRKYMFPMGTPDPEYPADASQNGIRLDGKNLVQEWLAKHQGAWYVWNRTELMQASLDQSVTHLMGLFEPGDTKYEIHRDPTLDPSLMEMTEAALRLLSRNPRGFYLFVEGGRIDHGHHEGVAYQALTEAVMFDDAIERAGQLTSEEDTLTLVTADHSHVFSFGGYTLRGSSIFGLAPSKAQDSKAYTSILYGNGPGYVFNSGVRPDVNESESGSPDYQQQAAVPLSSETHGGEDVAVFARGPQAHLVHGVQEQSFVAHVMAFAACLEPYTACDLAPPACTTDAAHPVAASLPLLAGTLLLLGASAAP

| Structure (SMILES) | activation (%Activity, negative = activation) |
| --- | --- |
| Cn1c(=O)c2sccc2n(Cc2ccc(Br)cc2)c1=O | 6.79% |
| COc1ccc(C2=Nc3cc(C)ccc3OC2)cc1 | 58.3% |
| c1ccc2[nH]c(-c3nc4ccccc4[nH]3)nc2c1 | 10.7% |
| O=C(Nc1ccc(Cl)cc1)c1ccsn1 | -68.3% |
| c1ccc(CSCCc2ccncc2)cc1 | -33.2% (active) |
| CCCCOC(=O)Nc1sc2nc(C)cc(C)c2c1-n1cccc1 | -49% |
| Cc1cccc(NS(=O)(=O)c2cccc(C(=O)NNC(=O)c3ccccc3O)c2)c1 | 29.2% |
| COc1cccc(/C=N\NC(=O)C2=NNC(=O)C2C)c1O (centres undefined) | 34.8% |
| OCCCN1c2ccccc2Nc2nnc(-c3ccccc3)cc21 | -25.8% |
| Cn1c(=O)c2c(nc(N/N=C/c3cccs3)n2Cc2ccc(Br)cc2)n(C)c1=O | -8.19% |
| COc1cc(NC(=O)COC(=O)c2cnc(C)cn2)c(C)cc1[N+](=O)[O-] | 6.98% |
| COc1cc(/C=C2/SC(=S)N(Cc3ccccc3)C2=O)cc(OC)c1O | 3.41% |
| O=C(NCCN1CCOCC1)[C@H](Cc1ccccc1)N1C(=O)c2ccccc2C1=O | -5.42% |
| CCOc1ccc(NC(=O)CSc2nncn2C)cc1 | -83.5% (active) |
| Cc1c(NC(=O)CN(C)CC(=O)Nc2ccc(F)c(F)c2F)c(=O)n(-c2ccccc2)n1C | -0.594% |
| CC(=NCc1ccc2c(c1)OCO2)C1=C(O)c2ccccc2C1=O | -2.92% |
| Cc1ccc(NC(=O)c2cc(-c3ccccc3O)n[nH]2)cc1C | -1.54% |
| Cc1ccc2c(c1)nnc1nnc(SCC(=O)O)n12 | 33.9% |
| C[C@H](NC(=O)c1[nH]cnc1C(=O)Nc1nccs1)c1ccccc1 | -3.71% |
| COc1cccc(CNS(=O)(=O)c2ccc3c(c2)N(C(C)=O)CCS3)c1 | -34.5% |
| N#C/C(=C\c1ccc(O)c(O)c1)C(=O)NCc1ccccc1 | -0.121% |
| COc1cccc(/C=N/NC(=O)c2[nH]nc3c2CCc2ccccc2-3)c1O | 13.9% |
| COCCSc1nnc(NC(=O)CCS(=O)(=O)Cc2ccccc2)s1 | -46.9% |
| OC(c1nc2ccc(F)cc2[nH]1)C(O)c1nc2ccc(F)cc2[nH]1 (centres undefined) | 24.7% |
